Hits are enriched below; roughly 19% of the tested compounds scored in any of these assays.
KB-V1 cytotox: kills drug-selected multidrug resistant KB-V1 cells; KB-V1 MDR cells viability, CellTiter-Glo, 72 h; Potency, µM (series often up to 46.1 µM), hits mostly cytotoxic; 400,000 compounds, 3.4% hits; AID 1347076; also: nearly all actives have a fitted effect of over 60% in size
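qHTS viability screen in drug-selected KB-V1 MDR cells: 72 h compound treatment at 37 degrees C, ATP luminescence end point.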
DT40 TDP1 CPT: growth inhibition of DT40 Tdp1-/-;hTDP1 cells with camptothecin (screen for TDP1 inhibitors) | chicken DT40 Tdp1-/-;hTDP1 cells + 20 nM CPT, ATP luminescence, 48 h | Potency, µM (titrated, usually from 46.2 µM), for inactives: top-dose activity change, negative = growth inhibition, usual class: inhibitors | 420,000 compounds, 12% hits | AID 686979; also: nearly all actives have a fitted effect of over 55% in size
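Chicken DT40 Tdp1-/- cells complemented with human TDP1, 400 cells/well, exposed to compounds plus 20 nM camptothecin for at least 48 h at 37 C; viability read as ATP content by CellTiter-Glo luminescence.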
KB-3-1 cytotox: kills parental KB-3-1 adenocarcinoma cells | KB-3-1 viability, CellTiter-Glo ATP luminescence, 72 h | Potency, µM (series often up to 46.1 µM), actives largely listed as cytotoxic | 400,000 compounds, 1.4% hits | AID 1347075; also: nearly all actives have a fitted effect of over 60% in size
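Screening of KB-3-1 cells (DMEM, 10% FBS, phenol-red free) ran from lowest to highest compound concentration; after 72 h at 37 °C viability was read luminescently and curves fitted.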
HT1080 IDH1KD tx: toxicity to HT-1080 IDH1 knockdown cells (counter line); HT-1080 IDH1 knockdown viability, ATP luminescence, 48 h; 360,000 compounds, 2% hits; AID 686971; Potency, µM (highest dose often 46.1 µM), inactives show at the highest dose activity, negative = toxicity, hits mostly cytotoxic;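 also: 0% = DMSO wells and -100% = cell-free medium wells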
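Luminescent ATP read-out (CellTiter-Glo, 10 min at room temperature) after 48 h compound exposure at 37 °C gave viability of IDH1-knockdown HT-1080 cells. Activity was normalised to DMSO and cell-free wells, then fitted as concentration-response curves.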
HT1080-NT tox: kills 2HG-producing HT-1080-NT fibrosarcoma cells. Potency, µM (top dose mostly 46.1 µM), inactives show at the top dose activity, negative = less viability, usual class: cytotoxic. HT-1080-NT fibrosarcoma viability, CellTiter-Glo ATP luminescence, 48 h. 360,000 compounds, 1.6% hits. AID 686970;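 also: NT is the 2HG producing partner of a matched IDH1 knockdown line; 0% = DMSO-treated cells and -100% = media-only wells without cells; nearly all actives have a fitted effect of over 55% in size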
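Read-out is CellTiter-Glo luminescence after 10 minutes at room temperature, following 48 hours' compound treatment of HT-1080-NT cells (750 cells/well, RPMI, 5% FBS, 37 degrees C).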
TDP1 cell noCPT: qHTS for Inhibitors of human tyrosyl-DNA phosphodiesterase 1 (TDP1): qHTS in cells in absence of CPT; AID 686978, 2013; 420,000 compounds, 15% hits; Potency, µM (doses to about 46.2 µM), without a hit: at the highest dose activity change, negative = growth inhibition, actives largely listed as inhibitors; DT40 Tdp1-/- hTDP1 cells, no CPT, ATP luminescence, 48 h; also: nearly all actives have a fitted effect of over 55% in size
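DT40 Tdp1-/-;hTDP1 cells, no CPT (DMSO vehicle only), 400 cells/well; compounds pin-transferred; ≥48 hr, 37 °C; CellTiter-Glo 30 min RT dark, luminescence read.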
An asterisk follows results filed as active; i = inactive; ? = inconclusive; . = not tested or not shown; [ ] = dose if it differs, or a comment. Calls follow the shape of the dose curve; as a rule, active = well fitted curve in the direction sought with a large enough effect; inconclusive = small, poorly fitted or top-dose-only effect, or another doubt; inactive = no such curve, though single readings can be large; an effect the other way counts as inactive or inconclusive. Unless noted, % is scaled to controls: 0 for no effect and ±100 for the full control effect; potency is read from the fitted curve at half-maximal effect.

SMILES	KB-V1 cytotox	DT40 TDP1 CPT	KB-3-1 cytotox	HT1080 IDH1KD tx	HT1080-NT tox	TDP1 cell noCPT
O=C(c1ccc(Cl)cc1)c1oc2ccccc2c1CS(=O)c1ccccc1 (stereo not given)	5.2µM*	?	i	-9%	9%	?
Cc1ccc(S(=O)(=O)N2C[C@H]3N(C(=O)OC(C)C)N(C(=O)OC(C)C)C[C@H](OC(=O)NCc4ccccc4)[C@@]3(O)C2)cc1	i	21µM*	i	-1%	-2%	21µM*
CCn1cc([N+](=O)[O-])c(=O)c2cc(F)c(N3CCOCC3)cc21	i	?	i	3%	5%	-26%
Nc1ccc(C(=O)N/N=C2\CCCc3c2[nH]c2ccccc32)cc1	i	-22%	?	2%	15%	?
CC(=O)NNC(=S)Nc1cc(S(=O)(=O)N(C)C)ccc1C	i	-2%	i	17%	20%	?
COc1cccc(-c2cnc3c(NC(C)=O)cc(-c4ccccc4OC)cn23)c1	i	18µM*	i	?	?	16µM*
O=C(CC1(O)C(=O)N(CCc2ccccc2)c2ccc(Br)cc21)c1ccc(F)cc1 (stereo not given)	i	?	?	.	.	16µM*
CCCCCCCCCCCCCCCC[n+]1ccc(/C=C/c2c[nH]c3ccccc23)c2ccccc21	?	5µM*	?	.	.	14µM*
Cc1cc(C)c(NC(=O)CN2c3ccccc3S(=O)(=O)c3ccccc32)c(C)c1	i	-10%	i	.	.	-8%
CN(CCc1ccc(Cl)c(Cl)c1)CCN1CCCC1	.	8.2µM*	.	.	.	24µM*
Cc1ccc(S(=O)(=O)N2C[C@H]3[C@H]4C(=O)N(c5ccccc5)C(=O)[C@H]4C[C@H](OC(=O)NC4CCCC4)[C@@]3(O)C2)cc1	i	0%	i	9%	-1%	-18%
COc1ccc(S(=O)(=O)N2C3CCC2CC(NC(=O)NC2CCCCC2)C3)cc1 (stereo not given)	16µM*	?	i	-7%	7%	?
COC(=O)/C=C/COc1ccccc1[N+](=O)[O-]	i	9.2µM*	?	-15%	-8%	13µM*
CCOC(=O)c1[nH]c2ccc(OCC)cc2c1NC(=O)CN1CCCC(C)C1 (stereo not given)	i	?	i	7%	1%	?
O=C1C(=O)c2c(C(=O)c3ccccc3)coc2-c2ccccc21	21µM*	3.3µM*	?	?	0%	2.1µM*
Cc1ccc(Cc2nc3ccccc3nc2SCC(=O)N2CCCCC2C)cc1 (stereo not given)	i	15µM*	?	.	.	23µM*
Cc1ncc(C[n+]2ccc(C)c(C)c2)c(N)n1	i	-22%	i	10%	4%	-1%
Cc1nnc2ccc(N3CCOCC3)nn12	?	-1%	i	0%	6%	3%
O=C(NCc1ccccc1)C(C1CC1)n1c(=O)c(-c2ccco2)nc2ccccc21 (stereo not given)	?	13µM*	i	1%	-18%	16µM*
COc1ccc(-n2c(=O)/c(=C\c3cccs3)s/c2=C(/C#N)C(=O)NCCN2CCOCC2)cc1	i	13µM*	i	2%	-1%	?
Cc1cccc(NC(=O)c2nc[nH]c2C(=O)NC[C@H](C)O)c1	i	-20%	i	-1%	8%	?
